Test results as given in PubChem BioAssay AID1159580 (chemical genetic matrix, 2015).
Among all 5,500 compounds or so, about 2,000 (36%) were called active. About 18% were inconclusive and are not listed. Cut-off read from the data, not from the text of the source: active = normalized growth mostly below about 0.91 (no sharp cut-off); inconclusive = no clear call, values can overlap the other calls; inactive = mostly above about 0.92. The list shows a part of the results.

Experiment: chemical genetic growth profiling, strain panel (AID 1159580);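 note: tested at 20 µM; growth read once vehicle control cultures reached saturation at 30 °C; 1 = growth at the plate median or of vehicle wells; lower values mean less growth of the strain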
Details: growth OD

Measured: normalized growth

COc1ccc2c(c1C(C)C)CCC1C(C)(C)C(=O)CCC21C (stereo unspecified)
active: S. cerevisiae deletion strains, locus YNL307C, strain MCK1, hits give low values 0.854
inactive: S. cerevisiae deletion strains, locus YAL013W, strain DEP1, hits give low values 1 | S. cerevisiae deletion strains, locus YBR021W, strain FUR4, hits give low values 1 | S. cerevisiae deletion strains, locus YBR229C, strain ROT2, hits give low values 0.988 | S. cerevisiae deletion strains, locus YCL029C, strain bik1, hits give low values 0.955 | S. cerevisiae deletion strains, locus YDL035C, strain GPR1, hits give low values 0.972 | S. cerevisiae deletion strains, locus YDL074C, strain BRE1, hits give low values 0.969 | S. cerevisiae deletion strains, locus YDL101C, strain DUN1, hits give low values 0.996 | S. cerevisiae deletion strains, locus YDL134C, strain PPH21, hits give low values 0.976 | S. cerevisiae deletion strains, locus YDL185W, strain tfp1, hits give low values 0.982 | S. cerevisiae deletion strains, locus YDL192W, strain arf1, hits give low values 0.974 | S. cerevisiae deletion strains, locus YDR101C, strain arx1, hits give low values 0.981 | S. cerevisiae deletion strains, locus YDR150W, strain NUM1, hits give low values 0.96 | S. cerevisiae deletion strains, locus YDR162C, strain NBP2, hits give low values 0.983 | S. cerevisiae deletion strains, locus YDR318W, strain mcm21, hits give low values 0.968 | S. cerevisiae deletion strains, locus YDR388W, hits give low values 0.977 | S. cerevisiae deletion strains, locus YDR502C, strain sam2, hits give low values 0.982 | S. cerevisiae deletion strains, locus YEL061C, strain CIN8, hits give low values 0.988 | S. cerevisiae deletion strains, locus YER110C, hits give low values 0.982 | S. cerevisiae deletion strains, locus YER155C, strain BEM2, hits give low values 0.991 | S. cerevisiae deletion strains, locus YER167W, strain BCK2, hits give low values 0.95 | S. cerevisiae deletion strains, locus YGL078C, strain dbp3, hits give low values 0.977 | S. cerevisiae deletion strains, locus YGL086W, strain mad1, hits give low values 0.961 | S. cerevisiae deletion strains, locus YGL248W, strain PDE1, hits give low values 0.976 | S. cerevisiae deletion strains, locus YGR078C, strain PAC10, hits give low values 1 | S. cerevisiae deletion strains, locus YGR135W, strain pre9, hits give low values 0.984 | S. cerevisiae deletion strains, locus YGR229C, strain SMI1, hits give low values 0.974 | S. cerevisiae deletion strains, locus YGR252W, strain gcn5, hits give low values 0.98 | S. cerevisiae deletion strains, locus YHR030C, strain SLT2, hits give low values 0.979 | S. cerevisiae deletion strains, locus YHR079C, strain IRE1 (second series), hits give low values 0.96 | S. cerevisiae deletion strains, locus YHR094C, strain hxt1, hits give low values 0.974 | S. cerevisiae deletion strains, locus YHR129C, strain ARP1, hits give low values 0.983 | S. cerevisiae deletion strains, locus YHR200W, strain rpn10, hits give low values 0.955 | S. cerevisiae deletion strains, locus YIL066C, strain RNR3, hits give low values 0.979 | S. cerevisiae deletion strains, locus YIL073C, strain SPO22, hits give low values 0.921 | S. cerevisiae deletion strains, locus YIL125W, strain kgd1, hits give low values 0.971 | S. cerevisiae deletion strains, locus YIR030C, strain dcg1, hits give low values 0.97 | S. cerevisiae deletion strains, locus YJL095W, strain BCK1, hits give low values 0.954 | S. cerevisiae deletion strains, locus YJL134W, strain LCB3, hits give low values 0.983 | S. cerevisiae deletion strains, locus YJL168C, strain set2, hits give low values 0.984 | S. cerevisiae deletion strains, locus YJL187C, strain SWE1 (second series), hits give low values 0.986 | S. cerevisiae deletion strains, locus YJR043C, strain POL32, hits give low values 0.962 | S. cerevisiae deletion strains, locus YJR075W, strain HOC1, hits give low values 1 | S. cerevisiae deletion strains, locus YKL009W, strain mrt4, hits give low values 0.966 | S. cerevisiae deletion strains, locus YKL068W, hits give low values 0.976 | S. cerevisiae deletion strains, locus YKL085W, strain MDH1 (second series), hits give low values 0.967 | S. cerevisiae deletion strains, locus YKL085W, strain MDH1, hits give low values 0.967 | S. cerevisiae deletion strains, locus YKL190W, strain CNB1, hits give low values 0.988 | S. cerevisiae deletion strains, locus YKR001C, strain vps1, hits give low values 0.979 | S. cerevisiae deletion strains, locus YLR039C, strain RIC1, hits give low values 0.995 | S. cerevisiae deletion strains, locus YLR058C, strain SHM2, hits give low values 0.981 | S. cerevisiae deletion strains, locus YLR102C, strain apc9, hits give low values 0.978 | S. cerevisiae deletion strains, locus YLR262C, strain YPT6, hits give low values 0.994 | S. cerevisiae deletion strains, locus YLR268W, strain sec22, hits give low values 0.995 | S. cerevisiae deletion strains, locus YLR330W, strain CHS5, hits give low values 0.985 | S. cerevisiae deletion strains, locus YLR342W, strain FKS1 (second series), hits give low values 0.973 | S. cerevisiae deletion strains, locus YLR371W, strain rom2, hits give low values 0.979 | S. cerevisiae deletion strains, locus YLR418C, strain cdc73, hits give low values 0.946 | S. cerevisiae deletion strains, locus YML016C, strain PPZ1, hits give low values 0.978 | S. cerevisiae deletion strains, locus YML032C, strain rad52, hits give low values 0.964 | S. cerevisiae deletion strains, locus YML124C, strain tub3, hits give low values 0.961 | S. cerevisiae deletion strains, locus YMR078C, strain ctf18, hits give low values 0.96 | S. cerevisiae deletion strains, locus YMR223W, strain ubp8, hits give low values 0.959 | S. cerevisiae deletion strains, locus YMR263W, strain SAP30, hits give low values 1.01 | S. cerevisiae deletion strains, locus YMR307W, strain GAS1, hits give low values 0.84 | S. cerevisiae deletion strains, locus YNL067W, strain RPL9B, hits give low values 1.01 | S. cerevisiae deletion strains, locus YNL128W, strain TEP1, hits give low values 1.01 | S. cerevisiae deletion strains, locus YNL153C, strain GIM3, hits give low values 1 | S. cerevisiae deletion strains, locus YNL233W, strain BNI4, hits give low values 0.98 | S. cerevisiae deletion strains, locus YNL250W, strain rad50, hits give low values 0.972 | S. cerevisiae deletion strains, locus YNL271C, strain bni1, hits give low values 0.977 | S. cerevisiae deletion strains, locus YNL298W, strain CLA4, hits give low values 0.982 | S. cerevisiae deletion strains, locus YNL322C, strain KRE1, hits give low values 0.992 | S. cerevisiae deletion strains, locus YNR052C, strain pop2, hits give low values 0.991 | S. cerevisiae deletion strains, locus YOL006C, strain TOP1, hits give low values 0.896 | S. cerevisiae deletion strains, locus YOL012C, strain htz1 1.19 | S. cerevisiae deletion strains, locus YOL147C, strain pex11, hits give low values 0.975 | S. cerevisiae deletion strains, locus YOR061W, strain CKA2, hits give low values 0.977 | S. cerevisiae deletion strains, locus YOR069W, strain VPS5, hits give low values 0.983 | S. cerevisiae deletion strains, locus YOR136W, strain idh2, hits give low values 0.981 | S. cerevisiae deletion strains, locus YOR144C, strain elg1, hits give low values 0.978 | S. cerevisiae deletion strains, locus YOR184W, strain ser1, hits give low values 0.899 | S. cerevisiae deletion strains, locus YOR316C, strain cot1, hits give low values 0.967 | S. cerevisiae deletion strains, locus YPL055C, strain LGE1, hits give low values 1.01 | S. cerevisiae deletion strains, locus YPL241C, strain CIN2, hits give low values 0.984 | S. cerevisiae deletion strains, locus YPR119W, strain clb2, hits give low values 0.971 | S. cerevisiae deletion strains, locus YPR141C, strain kar3, hits give low values 0.97 | S. cerevisiae deletion strains, locus YPR163C, strain tif3, hits give low values 0.984 | S. cerevisiae deletion strains, locus YPR167C, strain met16, hits give low values 0.97 | S. cerevisiae deletion strains, strain wtn01, hits give low values 0.975 | S. cerevisiae strains, strain wild type, hits give low values 0.998
